This is an account of results in PubChem BioAssay (Tox21).

Records with an inconclusive call do not appear. Calls of active or inactive are those of the source. Unless noted, the call rests on the fitted dose curve; in most records, active means well fitted cell-killing curve with a large enough effect in the repeat runs; inconclusive means weak or mixed curves, or effect the other way; inactive means no such curve, though single readings can be large or run the other way.
Further: nearly all actives have a fitted effect of over 30% in size.
On the % scale 0 is the no-effect control and ±100 the full control effect.

Progesterone receptor (Homo sapiens), sequence (P06401 whole entry, looked up): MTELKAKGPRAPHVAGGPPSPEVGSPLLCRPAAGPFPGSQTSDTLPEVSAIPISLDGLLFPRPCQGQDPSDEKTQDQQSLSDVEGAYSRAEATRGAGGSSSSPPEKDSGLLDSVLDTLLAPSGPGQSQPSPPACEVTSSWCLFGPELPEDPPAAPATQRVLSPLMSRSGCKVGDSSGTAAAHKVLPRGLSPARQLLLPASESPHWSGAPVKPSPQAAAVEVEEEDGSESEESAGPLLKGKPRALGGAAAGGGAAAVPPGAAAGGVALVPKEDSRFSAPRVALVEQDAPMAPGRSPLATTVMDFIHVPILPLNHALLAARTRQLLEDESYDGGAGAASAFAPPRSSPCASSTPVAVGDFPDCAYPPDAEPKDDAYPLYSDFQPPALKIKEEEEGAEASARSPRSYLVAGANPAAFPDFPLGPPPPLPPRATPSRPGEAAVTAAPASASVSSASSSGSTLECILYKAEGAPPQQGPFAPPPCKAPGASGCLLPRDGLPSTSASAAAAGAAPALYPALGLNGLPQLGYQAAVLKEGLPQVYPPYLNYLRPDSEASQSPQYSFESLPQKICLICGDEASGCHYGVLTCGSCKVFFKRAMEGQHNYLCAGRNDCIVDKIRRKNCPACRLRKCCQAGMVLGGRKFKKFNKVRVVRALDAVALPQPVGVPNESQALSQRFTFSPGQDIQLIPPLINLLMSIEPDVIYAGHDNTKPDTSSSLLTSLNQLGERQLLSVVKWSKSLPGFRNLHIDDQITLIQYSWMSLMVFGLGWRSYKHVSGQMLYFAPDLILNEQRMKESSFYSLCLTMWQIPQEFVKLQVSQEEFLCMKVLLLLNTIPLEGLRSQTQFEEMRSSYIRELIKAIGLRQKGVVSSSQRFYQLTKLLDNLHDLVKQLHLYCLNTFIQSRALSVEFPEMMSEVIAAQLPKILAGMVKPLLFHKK

Tested on in the first assay: not listed separately
Briefly: qHTS assay to identify small molecule agonists of the estrogen receptor alpha (ER-alpha) signaling pathway in the presence of an antagonist - cell viability counter screen (AID 1259386). To be noted: VM7Luc4E2 viability, CellTiter-Fluor fluorescence, 22 h; series mostly up to 92.4 µM; activity change, negative = cytotoxicity: at the top concentration. An outline of the steps: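 Read-out: CellTiter-Fluor fluorescence after 1hr reagent incubation, measured in the same wells as the luciferase readout. VM7Luc4E2 cells were exposed to 15 compound concentrations with 10.0nM ICI-182,780 for 22hr at 37C.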
In general terms: Quantitative high-throughput screening tests each substance at several concentrations.
Regarding `OC1OCCOC1O` (stereo not given), the “activity change, negative = cytotoxicity” value is -0.31% (inactive). For `CC(C)(CO)C(O)C(=O)NCCCO` (stereo not given), the “activity change, negative = cytotoxicity” value was 0.179% (inactive). `CCC(C)C(C)=O` (stereo not given): the “activity change, negative = cytotoxicity” value is 1.84% (inactive). On the same count and under the same terms, under `Cc1ccccc1C(N)=O` stands 2.76% (inactive); under `CCCc1ccc(O)cc1`, 0.0895% (inactive); under `CCc1occc(=O)c1O`, 0.436% (inactive).

In the case of `CC1(C)CC(OC(=O)CCCCCCCCC(=O)OC2CC(C)(C)NC(C)(C)C2)CC(C)(C)N1`, the activity change, negative = cytotoxicity is -0.743% [at 19 µM] (inactive). Regarding `CC1CC(=O)CC(C)(C)C1` (stereo not given), the “activity change, negative = cytotoxicity” value is 1.34% (inactive).

As to `CCCCOC(=O)C(C)O` (stereo not given), the “activity change, negative = cytotoxicity” value is 0.491% (inactive).

Take `CC1CCc2c(N3CCC(O)CC3)c(F)cc3c(=O)c(C(=O)O)cn1c23` (stereo not given): the “activity change, negative = cytotoxicity” value was 0.414% [at 42.5 µM] (inactive). As for `COP(=O)(O)OP(=O)(O)OC`, the “activity change, negative = cytotoxicity” value is 2.23% (inactive). The same measure, in the same setting: in the case of `CCCC(=O)Nc1ccc(OCC(O)CNC(C)C)c(C(C)=O)c1` (stereo not given) it was -0.686% [at 42.5 µM] (inactive); in that of `CN(C)C(C)(C)CO`, 1.67% (inactive); in that of `CC(C)Nc1ccccc1`, 0.115% (inactive). As to `C=CC/C=C/C`, the “activity change, negative = cytotoxicity” value is 0.635% (inactive).

`COc1ccc2c(c1)c1c3n2CCN(C)C3=NCC1`: the “activity change, negative = cytotoxicity” value is 1.74% [at 42.5 µM] (inactive).

Turning to `CN(C)CCOC(=O)C(c1ccccc1)C1(O)CCCC1` (stereo not given), the “activity change, negative = cytotoxicity” value was -8.61% [at 42.5 µM] (inactive). On to `COC(=O)c1cc(Cl)cc(Cl)c1`, for which the “activity change, negative = cytotoxicity” value is 0.621% (inactive).

With `CC1(C)[C@H]2CC[C@](C)(C2)[C@H]1O`, the “activity change, negative = cytotoxicity” value is -2.26% (inactive).

In the case of `COCCc1ccccn1`, the “activity change, negative = cytotoxicity” value was -2.73% [at 42.5 µM] (inactive).

Regarding `COC(=O)CCCCC(CCSS/C(CCO)=C(\C)N(C=O)Cc1cnc(C)nc1N)SC(C)=O` (stereo not given), the “activity change, negative = cytotoxicity” value is 8.76% [at 42.5 µM] (inactive).

`CC12CCC(C1)C(C)(C)C2O` (stereo not given): the “activity change, negative = cytotoxicity” value was 0.617% (inactive).

As for `COc1cc(/C=C/C(N)=O)cc(OC)c1OC`, the “activity change, negative = cytotoxicity” value was 3.33% [at 42.5 µM] (inactive). For the molecule `CCOc1cccc(N)c1`, the “activity change, negative = cytotoxicity” value is -0.0805% (inactive).

For `CCOC(=O)CC1(C)OCC(C)O1` (stereo not given), the “activity change, negative = cytotoxicity” value is 0.621% (inactive).

`Cc1cc(C)c(C(=O)O)c(C)c1`: the “activity change, negative = cytotoxicity” value was 0.24% (inactive). On to `CCCSSCCC`, for which the “activity change, negative = cytotoxicity” value is -1.22% (inactive). The same measure, in the same setting: under `CC(=O)OC1CCCCC1C(C)(C)C` (stereo not given) stands 0.579% (inactive). `Fc1ccccc1`: the “activity change, negative = cytotoxicity” value is -0.873% (inactive). Still for that read-out and setting: under `CC1=C(O)C(=O)C(C)O1` (stereo not given) stands -0.488% (inactive); under `C/C(CC(C)C)=N\O`, 0.0307% (inactive); under `O=C(Cn1ccnc1[N+](=O)[O-])NCc1ccccc1`, 2.4% [at 42.5 µM] (inactive). With `CC1(C)Oc2ccc(C#N)cc2[C@@H](N2CCCC2=O)[C@@H]1O`, the “activity change, negative = cytotoxicity” value is 1.66% [at 42.5 µM] (inactive). On the same count and under the same terms, under `[O]=[Mo](=[O])=[O]` stands -0.317% [at 19 µM] (inactive). In the case of `CCCCOCC(C)O` (stereo not given), the “activity change, negative = cytotoxicity” value was -0.809% (inactive). Still for that read-out and setting: under `CCC(C)C(=O)OCCc1ccccc1` (stereo not given) stands 0.988% (inactive); under `COC(C)(OC)OC`, 1.1% (inactive).

Another assay has as its target Progesterone receptor (Homo sapiens) (UniProt P06401). Briefly: qHTS assay to identify small molecule agonists of the progesterone receptor (PR) signaling pathway (AID 1346784; calls by dose curve). To be noted: PR-UAS-bla HEK293T, beta-lactamase FRET ratio, 16 h; series mostly up to 92.4 µM; activation: at the top concentration. The method in brief: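 HEK 293T PR-UAS-bla reporter cells, 2% charcoal-stripped FBS; 6 hr settle at 37C/5% CO2, compound (DMSO) 16 hr, LiveBLAzer B/G FRET substrate 2 hr RT, fluorescence intensity read.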
As to `OC1OCCOC1O` (stereo not given), the “activation” value is 0.996% (inactive).

Turning to `CC(C)(CO)C(O)C(=O)NCCCO` (stereo not given), the “activation” value was 0.383% (inactive). For `CCC(C)C(C)=O` (stereo not given), the “activation” value was 0.543% (inactive). Turning to `Cc1ccccc1C(N)=O`, the “activation” value was 0.827% (inactive).

Consider `CCCc1ccc(O)cc1`, for which the “activation” value was 0.861% (inactive). In the case of `CCc1occc(=O)c1O`, the “activation” value is -0.347% (inactive). Consider `CC1(C)CC(OC(=O)CCCCCCCCC(=O)OC2CC(C)(C)NC(C)(C)C2)CC(C)(C)N1`, for which the activation is 0.194% [at 19 µM] (inactive). Regarding `CC1CC(=O)CC(C)(C)C1` (stereo not given), the “activation” value was 0.528% (inactive).

Consider `CCCCOC(=O)C(C)O` (stereo not given), for which the “activation” value was -0.0689% (inactive). On to `CC1CCc2c(N3CCC(O)CC3)c(F)cc3c(=O)c(C(=O)O)cn1c23` (stereo not given), for which the “activation” value is 3.87% [at 42.5 µM] (inactive). Consider `COP(=O)(O)OP(=O)(O)OC`, for which the “activation” value was 0% (inactive). Consider `CCCC(=O)Nc1ccc(OCC(O)CNC(C)C)c(C(C)=O)c1` (stereo not given), for which the “activation” value was -0.587% [at 42.5 µM] (inactive). Take `CN(C)C(C)(C)CO`: the “activation” value is 0.939% (inactive).

As to `CC(C)Nc1ccccc1`, the “activation” value was 0.0458% (inactive). For `C=CC/C=C/C`, the “activation” value was 0.227% (inactive). Regarding `COc1ccc2c(c1)c1c3n2CCN(C)C3=NCC1`, the “activation” value was -1.13% [at 42.5 µM] (inactive). Still for that read-out and setting: under `CN(C)CCOC(=O)C(c1ccccc1)C1(O)CCCC1` (stereo not given) stands -0.133% [at 42.5 µM] (inactive); under `COC(=O)c1cc(Cl)cc(Cl)c1`, -1.17% (inactive).
